# Test results: ChEMBL document CHEMBL3433997, “St. Jude Leishmania screening dataset” (2016)
# Legend:
# Type in all cases: functional
# [1] = target: Solute carrier family 2, facilitated glucose transporter member 1 (Homo sapiens) (UniProt P11166); test: ST_JUDE_LEISH: Cytotoxicity at 2uM final concentration against transgenic Leishmania Mexicana promastigotes LmGLUT1 that are glucose transport deficient and complemented with the human glucose transporter GLUT1. Activity is measured by DNA content using SYBR green in vitro
# [2] = target: Hexose transporter 1 (Plasmodium falciparum) (UniProt O97467); test: ST_JUDE_LEISH: Cytotoxicity at 2uM final concentration against transgenic Leishmania Mexicana promastigotes LmPfHT that are glucose transport deficient and complemented with the Plasmodium falciparum hexose transporter. Activity is measured by DNA content using SYBR green in vitro
# [3] = target: Glucose transporter (Leishmania mexicana) (UniProt O61059); test: ST_JUDE_LEISH: Cytotoxicity at 2uM final concentration against transgenic Leishmania Mexicana promastigotes LmGT2 that are glucose transport deficient and complemented with the L. Mexicana glucose transporter 2. Activity is measured by DNA content using SYBR green in vitro
# Chain of Solute carrier family 2, facilitated glucose transporter member 1 (Homo sapiens) (P11166 whole entry): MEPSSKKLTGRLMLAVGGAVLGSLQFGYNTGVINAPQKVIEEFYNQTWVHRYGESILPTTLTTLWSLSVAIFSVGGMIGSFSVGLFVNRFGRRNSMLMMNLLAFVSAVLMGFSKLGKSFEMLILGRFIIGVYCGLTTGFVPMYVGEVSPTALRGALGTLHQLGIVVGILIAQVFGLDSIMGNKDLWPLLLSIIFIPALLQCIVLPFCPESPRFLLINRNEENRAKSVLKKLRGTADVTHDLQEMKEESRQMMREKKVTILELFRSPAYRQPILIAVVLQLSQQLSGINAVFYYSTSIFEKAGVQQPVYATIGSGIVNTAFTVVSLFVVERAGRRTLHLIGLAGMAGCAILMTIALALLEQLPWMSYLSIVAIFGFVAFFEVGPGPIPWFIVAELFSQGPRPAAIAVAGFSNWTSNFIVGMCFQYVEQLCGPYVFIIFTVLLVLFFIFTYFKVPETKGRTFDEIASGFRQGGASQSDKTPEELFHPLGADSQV
Compound,inhibition [1],inhibition [2],inhibition [3]
OCCn1c(CNCCCNc2nc3ccccc3[nH]2)cc2c(Cl)cc(Cl)cc21,82%,88.2%,80.5%
O=C(/C=C/c1cccs1)NCC(NCCCNc1cc(=O)c2ccccc2[nH]1)c1cc(Br)cc(Br)c1 (stereo not given),4.13%,3.76%,4.57%
COc1cc2c(cc1OC)CN(CCc1ccc(NC(=O)c3cc4cc(Cl)ccc4[nH]3)cc1)CC2,8.2%,0.43%,1.46%
N#Cc1cccc(/C=C/C(=O)NC2CCC(CCN3CCc4ccc(-c5cnccn5)cc4CC3)CC2)c1 (stereo not given),7.94%,7.48%,7.56%
Nc1ccc(-c2ccc3ccnc(N)c3c2)cn1,1.94%,-1.53%,2.84%
CCOC(=O)c1c[nH]c2c(sc3cc(OC)ccc32)c1=O,-0.83%,-0.51%,-0.47%
Cc1cccc2nc(-c3cccc(-c4ccc(NC(=O)C(C)(C)c5ccccn5)cc4)c3)[nH]c12,3.05%,1.16%,2.94%
CC1CCCC(NC(=O)CCOc2ccccc2)C1 (stereo not given),7.23%,6.34%,6.88%
O=C(NCCCCN1CCC(c2ccc3c(c2OCC(O)c2ccc(Cl)cc2)CCCC3)CC1)c1ccc(-c2ccc(C(F)(F)F)cc2)cc1 (stereo not given),0.65%,1.49%,0.85%
O=C(Nc1cccc(-c2cccc(-c3nc4cc(C(F)(F)F)ccc4[nH]3)c2)c1)c1c[nH]cn1,1.86%,3.96%,-1.42%
CC(Cc1ccc(NS(=O)(=O)c2ccc(CC(C)NCCc3cccc(Cl)c3)cc2)cc1)NCCc1cccc(Cl)c1 (stereo not given),0.89%,9.69%,7.25%
CCCc1cc(OC)c(C[C@H]2c3cc(O)c(Cl)cc3CCN2C)cc1OC,0.24%,1.13%,1.4%
C=CCOC(=O)N1CCC(CNCc2cccc(-c3ccc(-c4nc5cc(C(F)(F)F)ccc5[nH]4)cc3)c2)C1 (stereo not given),2.19%,2.5%,1.63%
CCN(CC)CCCC(C)Nc1c2ccc(Cl)cc2nc2ccc(OC)cc12 (stereo not given),5.81%,1.67%,3.71%
c1ccc(-c2ccc3c(Nc4ccc5[nH]ncc5c4)ccnc3c2)nc1,4.92%,4.75%,5.04%
c1ccc(Oc2ccc(Nc3ccnc4cc(-c5ccc(CNCCN6CCOCC6)o5)ccc34)cc2)cc1,2.2%,2.86%,0.92%
CCN(CC)/C(=N/C(=N)NCc1ccc(Cl)cc1)NCCCCCCN/C(=N\C(=N)NCc1ccc(Cl)cc1)N(CC)CC,9.05%,8.96%,8.12%
CC(=O)c1ccc(-c2ccccc2)s1,2.16%,3.72%,1.61%
CCc1nnc2sc(-c3cccc(NC(=O)c4ccc(C)c([N+](=O)[O-])c4)c3)nn12,7.69%,3.97%,2.48%
NC1CCCN(Cc2cccc(-c3cccc(-c4nc5ccccc5[nH]4)c3)c2)C1 (stereo not given),8.27%,6.48%,5.75%
CCc1ccc(NC(=O)N(CCCn2ccnc2)Cc2csc(-c3ccc(CNCc4ccccc4)cc3)n2)cc1,2.66%,2.93%,2.49%
Cc1cc(OCCCN2CCC(NC(=O)c3ccc(Br)cc3)C2)c2ccccc2n1 (stereo not given),24.3%,19.2%,13.4%
N=C(NCc1ccccc1)Nc1nc(-c2ccc(OCCCn3ccnc3)cc2)cs1,29.9%,35.3%,15.5%
Cc1nc2cc(/C=C/C(=O)NC3CCC(CCN4CCc5ccc(C#N)cc5CC4)CC3)ccc2[nH]1 (stereo not given),3.09%,2.24%,3.19%

Compound,inhibition [1],inhibition [2],inhibition [3]
CO/C(=C\C=C\c1cc2cc(Cl)c(Cl)cc2[nH]1)C(=O)NCCCNC12CC3CC(CC(C3)C1)C2,3.15%,1.55%,0.89%
C[C@@H](COc1ccccc1)NCC(O)c1ccc([N+](=O)[O-])c(OCc2ccccc2)c1 (stereo not given in full),0.54%,0.96%,0.1%
CCC1(CC)CN(c2ccccc2)c2ccc(O)cc2S(=O)(=O)C1CC(C)C (stereo not given),0.72%,0.32%,0.3%
CN1CCC(N2CCN(Cc3ccc(-c4cccc(-c5nc6ccccc6[nH]5)c4)cc3)CC2)CC1,0.9%,1.87%,1.93%
N=c1c2nc(-c3c(F)cccc3Cl)[nH]c(=O)c2[nH]c(=O)n1-c1ccccc1,2.91%,11.5%,3.34%
CCCC(C)Nc1nc(C)cc(N[C@@H](Cc2ccccc2)C(=O)NCCOc2ccccc2)n1 (stereo not given in full),4.27%,3.26%,1.16%
CN1CCN(Cc2cc3cc(NC(=O)/C=C/c4ccc(Cl)cc4)ccc3s2)CC1,4.5%,0.55%,1.01%
CCc1cccc(-n2c(=O)c3cccnc3n2CC(=O)NCc2ccccc2Cl)c1,9.08%,9.17%,4.33%
O=C(Nc1ccc2c(c1)CCC2)c1cnc(N2CCN(c3ccncc3)CC2)c(Cl)c1,54.2%,63.6%,37%
Cc1[nH]c(C)c(-c2ccc(-c3ccc(Cl)cc3)nc2)c(=O)c1Cl,0.56%,1.71%,-0.19%
CN1CCN(CCCN(Cc2cccc(-c3ccc(CNCc4ccc5c(c4)OCO5)cc3)c2)C(=O)Nc2ccccc2)CC1,1.77%,4.4%,1.33%
CCCNC(=O)Nc1cc2cc(-c3cccc(CN4CCCCC4)c3)ccc2n2c(C)nnc12,0.33%,1.3%,0.91%
CN(C)c1ccc(-c2csc(C(=O)NC3CCN(CCC(C)(C)C)C3)c2)cc1 (stereo not given),3.05%,4.39%,2.37%
COc1ccccc1CCNc1ncc(F)c(N[C@@H](Cc2ccccc2)C(=O)NCCc2ccccc2)n1,0.53%,-0.37%,0.24%
O=C(Nc1cccc(CN2CCN(Cc3cccc(O)c3)CC2)c1)c1cc2ccccc2s1,3.62%,3.45%,3.74%
COc1ccc(C(=O)N2CCC3(CC2)C(=O)N(CC(=O)NC2CCCCC2)CN3c2ccccc2)c(OC)c1,3.74%,3.6%,4.38%
COc1ccc(-c2cnc3[nH]cc(-c4ccc(C(=O)O)c(C)c4)c3c2)cn1,0.31%,-0.48%,0.32%
COc1ccc2nccc([C@@H](O)CN3CCC(NC(=O)/C=C/c4ccnc5ccccc45)CC3)c2c1,-1.7%,-1.62%,-2.64%
O=C(Cc1c[nH]cn1)Nc1cccc(-c2ccc(-c3nc4cc(F)ccc4[nH]3)s2)c1,3.94%,6.17%,0.26%
CN(C)c1ccc(-c2csc(C(=O)NC3CCCCN(CCC(C)(C)C)C3)c2)cc1 (stereo not given),2.51%,2.15%,0.68%
C=C1C(C(=O)OCC)=CN(CC)c2cc(O[C@H]3CCN(C(=O)OC(C)(C)C)C3)ccc21,2.71%,2.53%,-2.32%
CCCC1N=C(N)N=C(N)N1c1ccc(OC)cc1 (stereo not given),1.53%,-0.34%,1.56%
COc1ccccc1N1CCN(CCCCN(C(=O)Nc2cccc(Cl)c2)C(=O)Nc2cccc(Cl)c2)CC1,10.6%,8.66%,10.6%
CC(=O)Nc1ccc(CN2CCC(CNC(=O)c3cc(-c4cccc(C(F)(F)F)c4)cs3)C2)cc1 (stereo not given),-0.71%,0.04%,-5.57%

Compound,inhibition [1],inhibition [2],inhibition [3]
Cc1cnc(Nc2cccc(CCN3CCOCC3)c2)nc1NC(C)C,9.35%,9.73%,2.69%
Cn1cncc1CCN(Cc1ccc(-c2ccc(C(F)(F)F)cc2)cc1)C(=O)Cn1c(SCc2cccc(F)c2F)cc(=O)c2ccccc21,4.77%,1.65%,2.14%
CCCCCN1CCCC(CNS(=O)(=O)c2ccc(C(=O)Nc3ccc(C(F)(F)F)cc3)cc2)C1 (stereo not given),-1.01%,-0.37%,-0.42%
Cc1cccc(CC2CC(=O)N(c3ccc([N+](=O)[O-])cc3)C2=O)c1 (stereo not given),7.63%,7.62%,7.64%
O=C(Nc1cc(F)cc(F)c1)N[C@H]1CCN(CCCCCNC(=O)C2CC2c2ccc(Cl)c(Cl)c2)C1 (stereo not given in full),-0.04%,0.55%,-1.55%
COc1cc(C(=O)NC2CCN(Cc3ccccc3)CC2)ccc1-c1nc2cc(Cl)c(Cl)cc2[nH]1,0.11%,1.66%,0.13%
CC(C)(C)c1ccc(NC(=O)c2cccc(CN3CCCN(Cc4cccc(O)c4)CC3)c2)cc1,6.18%,6.24%,1.99%
CCN(CC)CC(O)c1cc(-c2ccc(C)cc2)nc2c(C)cc(C)cc12 (stereo not given),3.3%,3.65%,-1.02%
COc1ccc(C=NN=c2c3ccccc3[nH]c3ccccc23)c2ccccc12,6.42%,5.85%,5.05%
O=C(Nc1ccc2c(c1)CCN2C1CCN(Cc2cc(F)cc(F)c2F)C1)c1ccco1 (stereo not given),1.75%,2.07%,3.47%
CCOC(=O)c1ccc(-c2cnoc2-c2cc(CC)c(OC)cc2O)o1,-0.08%,1.08%,1.38%
Cc1ccccc1C1CCN(C2CCC(NC(=O)/C=C/c3cccc(Cl)c3Cl)CC2)CC1 (stereo not given),4.12%,1.26%,4.18%
COc1ccc(CC(=O)Nc2ccc(Nc3nc(C)cc(N4CCCC4)n3)cc2)cc1,46%,51.5%,16.1%
O=C(NC1CCCCC1)N(Cc1ccc(-c2cccc(CNCc3ccc4c(c3)OCO4)c2)cc1)C1CCN(Cc2ccccc2)CC1,2.19%,1.74%,0.81%
Cc1nc2nc(N)nc(N)c2c(C)c1Cc1cccs1,1.85%,1.16%,2.44%
COc1ccc(C(c2ccc(N(C)C)cc2)c2ccc(N(C)C)cc2)cc1,95.3%,94.5%,84.9%
CCOc1ccccc1C=CC(=O)Nc1ccc2nc(N3CCN(C)CC3)cc(C)c2c1,5.87%,2.96%,4.24%
Cc1cc(-c2cccc(CNC3CCN(C)CC3)c2)ccc1S(=O)(=O)NCc1ccccc1,4.02%,3.65%,4.62%
Fc1ccc(CNc2ncc(-c3ccsc3)c(-c3nccs3)n2)cc1,0.01%,4.04%,0.95%
COC(=O)c1cccc(CNCc2cccc(-c3cccc(-c4nc5cc(C(F)(F)F)ccc5[nH]4)c3)c2)c1,-1.41%,-2.35%,-2.5%
Cc1ccc(C2CCN(CCCCNC(=O)c3ccc(NC(=O)c4ccc(Cl)cc4)cc3)CC2)c(OCC2CC2)c1,7.51%,6.25%,5.52%
CNC(=O)C1Cc2c([nH]c3cc(Br)ccc23)C2(CCN(CCc3ccccc3)CC2)N1 (stereo not given),2.01%,0.63%,1.83%
